Assay results from PubChem BioAssay (Tox21).
Where “and” joins values, the source holds several entries; their conditions need not be identical. Equal entries are not always repeated. Records with an inconclusive call do not appear. Where a structure was tested more than once in an assay, its records may differ in their call. Calls of active or inactive are those of the source. Unless noted, calls come from the whole dose curve.

Experiments:
[1] = Nuclear factor erythroid 2-related factor 2/antioxidant responsive element (Nrf2/ARE) small molecule agonists: luciferase reporter gene qHTS assay in human keratinocytes (AID 1919969); note: nearly all actives have a fitted effect of over 35% in size; note: potency is the fitted concentration of half-maximal effect
[2] = biological target: Gonadotropin-releasing hormone receptor (Homo sapiens) (UniProt P30968); assay: Human gonadotropin-releasing hormone receptor (GnRHR) small molecule agonists, calcium flux assay in GnRHR-HEK293 cells (AID 1920063); note: nearly all actives have a fitted effect of over 35% in size; note: potency is the fitted concentration of half-maximal effect
Sequence of Gonadotropin-releasing hormone receptor (Homo sapiens) (P30968 whole entry, looked up): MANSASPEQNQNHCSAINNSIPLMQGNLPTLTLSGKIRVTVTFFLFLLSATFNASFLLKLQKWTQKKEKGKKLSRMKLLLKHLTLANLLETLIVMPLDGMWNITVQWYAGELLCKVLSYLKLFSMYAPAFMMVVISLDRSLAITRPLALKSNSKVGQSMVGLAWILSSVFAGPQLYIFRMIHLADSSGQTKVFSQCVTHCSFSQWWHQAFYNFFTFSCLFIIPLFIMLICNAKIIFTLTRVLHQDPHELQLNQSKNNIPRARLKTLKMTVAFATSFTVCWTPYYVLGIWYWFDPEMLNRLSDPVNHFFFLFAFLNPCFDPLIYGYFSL
Method in brief: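 Tox21-format agonist screen using human GnRHR-expressing HEK293 cells and a fluorescent calcium dye; kinetic 3-min fluorescence reading after compound addition, 15-point concentration series run in triplicate.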

[3] = biological target: KiSS-1 receptor (Homo sapiens) (UniProt Q969F8); assay: Human kisspeptin (KISS1R) small molecule agonists, calcium flux assay in KISS1R-HEK293 cells (AID 1920064; active = well fitted activation curve with a large enough effect in the repeat runs)
Sequence of KiSS-1 receptor (Homo sapiens) (Q969F8 whole entry, looked up): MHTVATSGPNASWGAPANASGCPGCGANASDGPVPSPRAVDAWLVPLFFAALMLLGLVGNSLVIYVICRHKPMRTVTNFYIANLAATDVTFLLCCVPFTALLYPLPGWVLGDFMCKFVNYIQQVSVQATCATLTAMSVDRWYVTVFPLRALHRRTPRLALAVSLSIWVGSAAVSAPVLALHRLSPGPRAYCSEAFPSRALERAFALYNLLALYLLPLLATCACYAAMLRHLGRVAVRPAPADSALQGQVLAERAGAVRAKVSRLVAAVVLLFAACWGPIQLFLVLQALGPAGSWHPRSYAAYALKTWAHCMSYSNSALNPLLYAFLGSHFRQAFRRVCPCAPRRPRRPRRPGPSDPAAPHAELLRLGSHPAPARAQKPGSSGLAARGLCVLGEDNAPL
Method in brief: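 Intracellular calcium mobilization in KISS1R-HEK293 cells was recorded by fluorescence (Ex/Em 480/540) for 3 min following compound addition to cells pre-loaded 1 h with calcium dye.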

[4] = G protein-coupled receptor (GPCR) small molecule agonists, calcium flux assay: HEK293 wild type cell line counter screen (AID 1920065)
Method in brief: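 In this agonist-mode screen, ATP is the positive control and DMSO the vehicle. Cells grow 18 h before a 1 h dye incubation at 37 C; signal is taken at Ex/Em 480/540 over 3 min.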

[5] = p53 small molecule agonists, cell-based qHTS assay with human liver microsomes (AID 1963577);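 note: p53 response element beta-lactamase reporter cells with liver microsomes plus NADPH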
Method in brief: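 With metabolic activation: human liver microsomes (0.5 mg/mL final) plus NADPH (0.5 mg/mL final) added alongside compounds to p53RE-bla cells; 16 h 37 C exposure; beta-lactamase read by LiveBLAzer fluorescence.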

[6] = p53 small molecule agonists, cell-based qHTS assay with rat liver microsomes (AID 1963578)
Method in brief: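 Metabolic activation by rat liver microsomes and NADPH, each 0.5 mg/mL final, added right after compounds to p53RE-bla reporter cells (4,000/well, plated 5 h earlier). 16 h at 37 C, then LiveBLAzer substrate for 2 h at room temperature in the dark; fluorescence read-out.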

[7] = p53 small molecule agonists, cell-based qHTS assay with human liver microsomes: qHTS cell viability counter screen (AID 1963579); note: nearly all actives have a fitted effect of over 45% in size
Method in brief: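 Metabolic activation used human liver microsomes and NADPH, both 0.5 mg/mL final, over 16 hours at 37 C on p53RE-bla cells (4,000/well). Cytotoxicity measured by CellTiter-Glo luminescence, 30 min at room temperature.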

[8] = p53 small molecule agonists, cell-based qHTS assay: qHTS cell viability counter screen (AID 1963581); note: nearly all actives have a fitted effect of over 45% in size
Method in brief: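 Compounds are pinned onto HCT-116 p53RE-bla cells and left 16 h at 37 C. Following the reporter FRET read, ATP is quantified by CellTiter-Glo luminescence after 30 min at room temperature.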

[9] = p53 small molecule agonists, cell-based qHTS assay (AID 1963582; active = well fitted activation curve with a large enough effect in the signal ratio in the repeat runs, not every such curve was filed as active; the % refers to the signal ratio)
Method in brief: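 Agonist activity was scored from beta-lactamase FRET fluorescence in p53RE-bla cells treated 16 h at 37 C with compounds in DMSO, substrate incubation being 2 h at room temperature.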

[10] = biological target: 5-hydroxytryptamine receptor 2A (Homo sapiens) (UniProt P28223); assay: 5-hydroxytryptamine receptor 2A (HTR2A) small molecule antagonists, cell-based qHTS assay (AID 1963586); note: nearly all actives have a fitted effect of over 45% in size; note: potency is the fitted concentration of half-maximal effect
Sequence of 5-hydroxytryptamine receptor 2A (Homo sapiens) (P28223 whole entry, looked up): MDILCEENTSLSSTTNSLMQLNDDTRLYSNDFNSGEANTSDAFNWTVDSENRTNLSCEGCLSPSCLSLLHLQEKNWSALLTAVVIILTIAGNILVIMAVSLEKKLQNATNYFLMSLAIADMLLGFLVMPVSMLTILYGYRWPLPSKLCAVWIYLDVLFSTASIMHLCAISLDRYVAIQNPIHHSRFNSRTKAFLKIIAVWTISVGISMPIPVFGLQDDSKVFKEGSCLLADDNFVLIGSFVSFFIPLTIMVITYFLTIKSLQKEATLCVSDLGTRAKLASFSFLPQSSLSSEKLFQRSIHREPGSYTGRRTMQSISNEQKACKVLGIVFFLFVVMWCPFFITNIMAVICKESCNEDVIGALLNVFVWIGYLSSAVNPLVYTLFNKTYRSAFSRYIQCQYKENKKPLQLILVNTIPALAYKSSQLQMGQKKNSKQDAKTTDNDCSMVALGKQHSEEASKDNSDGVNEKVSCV
Method in brief: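 Antagonist-mode intracellular calcium assay: DOI (4 nM) added after 5 min compound pre-incubation at room temperature to dye-loaded HTR2A-CHO cells. Fluorescence followed for 3 min, sampled every second.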

[11] = biological target: 5-hydroxytryptamine receptor 2A (Homo sapiens) (UniProt P28223); assay: 5-hydroxytryptamine receptor 2A (HTR2A) small molecule agonists, cell-based qHTS assay (AID 1963587); note: nearly all actives have a fitted effect of over 30% in size
Method in brief: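 CHO cells stably expressing human HTR2A, plated 18 h, loaded with calcium dye 1 h at 37 C. Agonist mode: compounds added and intracellular calcium fluorescence recorded kinetically for 2 min at 1 sec intervals.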

[12] = biological target: Muscarinic acetylcholine receptor M1 (Homo sapiens) (UniProt P11229); assay: Cholinergic receptor muscarinic 1 (CHRM1) small molecule antagonists, cell-based qHTS assay (AID 1963588); note: nearly all actives have a fitted effect of over 40% in size; note: potency is the fitted concentration of half-maximal effect
Sequence of Muscarinic acetylcholine receptor M1 (Homo sapiens) (P11229 whole entry, looked up): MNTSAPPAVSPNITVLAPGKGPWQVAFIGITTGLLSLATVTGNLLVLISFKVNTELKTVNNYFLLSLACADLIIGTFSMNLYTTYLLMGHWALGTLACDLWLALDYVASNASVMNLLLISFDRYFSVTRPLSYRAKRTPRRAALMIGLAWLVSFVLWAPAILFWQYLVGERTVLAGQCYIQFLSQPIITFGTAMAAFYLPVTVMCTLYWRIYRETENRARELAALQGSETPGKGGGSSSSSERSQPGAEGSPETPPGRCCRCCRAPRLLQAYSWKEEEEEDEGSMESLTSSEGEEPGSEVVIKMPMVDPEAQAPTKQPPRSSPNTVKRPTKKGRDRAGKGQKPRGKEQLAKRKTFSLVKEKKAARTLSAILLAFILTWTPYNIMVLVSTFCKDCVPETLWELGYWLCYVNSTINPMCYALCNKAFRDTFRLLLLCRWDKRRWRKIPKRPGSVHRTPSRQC
Method in brief: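 CHRM1-CHO calcium-flux assay, antagonist mode. Cells were seeded 18 h, dye-loaded 1 h at 37 C and given compound for 5 min at RT, then acetylcholine was added at 50nM. FDSS fluorescence was read 3 min; 15 concentrations, three runs.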

[13] = biological target: Muscarinic acetylcholine receptor M1 (Homo sapiens) (UniProt P11229); assay: Cholinergic receptor muscarinic 1 (CHRM1) small molecule agonists, cell-based qHTS assay (AID 1963589); note: nearly all actives have a fitted effect of over 35% in size; note: potency is the fitted concentration of half-maximal effect
Method in brief: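 Stable CHRM1-CHO cells (human receptor) were incubated 18 h, dye-loaded for 1 h at 37 C and exposed to test compounds for agonist activity, with calcium-dependent fluorescence followed kinetically.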

[14] = cAMP Responsive Elements (CRE) small molecule agonists, cell-based qHTS assay (AID 1963590)
Method in brief: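 FRET-based beta-lactamase readout (LiveBLAzer B/G, 2 h RT) quantified CRE activation in HEK 293T CRE-bla cells after 3 h treatment with DMSO-dissolved compounds.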

[15] = biological target: Beta-2 adrenergic receptor (Homo sapiens) (UniProt P07550); assay: Adrenergic beta2 receptor (ADRB2) small molecule antagonists, cell-based qHTS assay (AID 1963592); note: series mostly up to about 92 µM; nearly all actives have a fitted effect of over 50% in size
Sequence of Beta-2 adrenergic receptor (Homo sapiens) (P07550 whole entry, looked up): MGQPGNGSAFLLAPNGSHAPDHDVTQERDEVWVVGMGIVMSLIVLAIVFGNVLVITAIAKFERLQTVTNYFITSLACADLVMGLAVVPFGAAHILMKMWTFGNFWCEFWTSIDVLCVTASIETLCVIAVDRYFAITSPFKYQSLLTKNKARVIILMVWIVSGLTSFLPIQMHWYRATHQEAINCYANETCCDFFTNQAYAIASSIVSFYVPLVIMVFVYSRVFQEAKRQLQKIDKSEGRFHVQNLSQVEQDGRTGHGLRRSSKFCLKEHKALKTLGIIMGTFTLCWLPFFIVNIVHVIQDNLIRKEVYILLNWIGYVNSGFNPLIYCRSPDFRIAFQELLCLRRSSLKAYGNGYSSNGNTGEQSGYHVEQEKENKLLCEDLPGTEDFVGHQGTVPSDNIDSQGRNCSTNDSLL
Method in brief: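 Cells (CHO, stable ADRB2 overexpression) incubated 18-20hr at 37C; compounds added from DMSO; agonist mix (1nM isoproterenol, 100uM IBMX, 25uM Ro-20-1724) added; 0.5hr RT; d2-cAMP and anti-cAMP-cryptate added; 1hr RT; 665/615 nm read.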

[16] = biological target: Beta-2 adrenergic receptor (Homo sapiens) (UniProt P07550); assay: Adrenergic beta2 receptor (ADRB2) small molecule agonists, cell-based qHTS assay (AID 1963593);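 note: CHO cells stably overexpressing human ADRB2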
Method in brief: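 CHO cells stably over-expressing ADRB2 were plated overnight at 37C, then dosed with compounds plus a stimulation mix containing 100uM IBMX and 25uM Ro-20-1724 for 0.5hr at room temperature. cAMP was measured by HTRF competition, 1hr.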

[17] = biological target: D(2) dopamine receptor (Homo sapiens) (UniProt P14416); assay: Dopamine D2 receptor (DRD2) small molecule agonists, cell-based qHTS assay (AID 1963594); note: nearly all actives have a fitted effect of over 35% in size
Sequence of D(2) dopamine receptor (Homo sapiens) (P14416 whole entry, looked up): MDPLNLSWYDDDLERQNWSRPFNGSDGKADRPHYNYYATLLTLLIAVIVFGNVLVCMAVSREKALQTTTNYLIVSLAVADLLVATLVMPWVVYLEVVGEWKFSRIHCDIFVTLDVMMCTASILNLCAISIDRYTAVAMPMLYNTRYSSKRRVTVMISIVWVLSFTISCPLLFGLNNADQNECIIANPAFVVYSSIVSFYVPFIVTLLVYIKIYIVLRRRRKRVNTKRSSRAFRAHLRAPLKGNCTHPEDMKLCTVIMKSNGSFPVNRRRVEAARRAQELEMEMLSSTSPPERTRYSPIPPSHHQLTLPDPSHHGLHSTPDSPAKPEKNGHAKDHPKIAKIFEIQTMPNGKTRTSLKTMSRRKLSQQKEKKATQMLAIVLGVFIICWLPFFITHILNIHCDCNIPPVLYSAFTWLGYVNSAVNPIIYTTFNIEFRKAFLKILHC
Method in brief: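 HEK293 cells stably expressing human DRD2, pre-treated with PDE inhibitor Ro20-1724 (0.1 mM final) and compound 10 min at room temperature, then stimulated with NKH477 (200nM […]) for 30 min. cAMP read by HTRF (665/620 nm).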

[18] = biological target: D(2) dopamine receptor (Homo sapiens) (UniProt P14416); assay: Dopamine D2 receptor (DRD2) small molecule antagonists, cell-based qHTS assay (AID 1963595; active = well fitted inhibition curve with a large enough effect in the signal ratio in the repeat runs, with a control signal flat; the % refers to the signal ratio)
Method in brief: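 Readout: HTRF cAMP, cAMP-d2 competing with cellular cAMP for anti-cAMP cryptate, read after 1 h. Cells: DRD2-HEK293. Conditions: 0.1 mM Ro20-1724, 12 nM quinpirole, 200 nM NKH477, 30 min RT.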

[19] = cAMP Responsive Elements (CRE) small molecule antagonists, cell-based qHTS assay (AID 1963591; active = well fitted inhibition curve with a large enough effect in the signal ratio in the repeat runs, not every such curve was filed as active; the % refers to the signal ratio)
Method in brief: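 qHTS in CRE-bla HEK 293T cells: compound in DMSO, then 0.25 uM NKH477 (final), 3 h at 37 °C/5% CO2; beta-lactamase FRET read-out after 2 h substrate incubation.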

[20] = p53 small molecule agonists, cell-based qHTS assay with rat liver microsomes: qHTS cell viability counter screen (AID 1963580); note: nearly all actives have a fitted effect of over 45% in size
Method in brief: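 p53RE-bla HCT-116 cells were exposed 16 h at 37 C to compounds with rat liver microsomes (0.5 mg/mL) and NADPH (0.5 mg/mL). Viability was measured in the same wells as ATP content by CellTiter-Glo luminescence.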

Measured: Potency

Nc1ccc2c(S(=O)(=O)O)cccc2c1S(=O)(=O)O
not listed: [19] | [20]
inactive: all other assays above

CC(C)CCOC(=O)c1ccccc1
not listed: [14] | [16] | [20]
inactive: all other assays above

OC1CCCC1
not listed: [5] | [6] | [9] | [16]
inactive: all other assays above

COC(c1ccccc1)(c1ccccc1)[C@H](Oc1nc(C)cc(C)n1)C(=O)O
not listed: [7] | [12] | [18]
inactive: all other assays above

Cc1cccc(S(=O)(=O)O)c1C
not listed: [3] | [4] | [12]
inactive: all other assays above

CCC/C=C/CO
not listed: [2] | [8] | [12] | [18]
inactive: all other assays above

CCOc1ccccc1OCC
not listed: [5] | [7] | [14]
inactive: all other assays above

CCN(CC)CCNC(=O)c1ccc(N)cc1
not listed: [1] | [5] | [6] | [9] | [10] | [11] | [12] | [13]
inactive: all other assays above

C=CCOc1cc(Cl)ccc1C(=O)NCCN(CC)CC
active: [12] 4.6 µM
not listed: [3] | [16] | [18]
inactive: all other assays above

CCCc1c2oc(C(=O)O)cc(=O)c2cc2c(=O)cc(C(=O)O)n(CC)c12
not listed: [1]
inactive: all other assays above

CC(C)(c1ccc(O)cc1)c1ccc(O)cc1
inactive and 62.2 µM (active): [1]
not listed: [7] | [9] | [10] | [11] | [12] | [13] | [14] | [16]
inactive: all other assays above

CC(C)CC(=O)O
not listed: [2] | [16] | [17]
inactive: all other assays above

CCCCOCCOCCOC(=O)CCCCC(=O)OCCOCCOCCCC
not listed: [3] | [5] | [6] | [9] | [16]
inactive: all other assays above

O=C(c1ccc(Cl)cc1)c1ccc(Cl)cc1
not listed: [7] | [17] | [20]
inactive: all other assays above

COC(=O)c1cc(Cl)ccc1NS(=O)(=O)C(F)(F)F
not listed: [2] | [20]
inactive: all other assays above

CC[C@H](c1ccc(O)cc1)[C@@H](CC)c1ccc(O)cc1
active: [10] 33.4 µM and 14.5 µM | [12] 7.29 µM
not listed: [7] | [11] | [19]
inactive: all other assays above

CC1C(C)(C)C2=C(C(=O)CCC2)C1(C)C (centres undefined)
not listed: [2] | [4] | [16]
inactive: all other assays above

[O-][n+]1ccc(Cl)cc1
not listed: [1]
inactive: all other assays above

COCCOCCOCCOCCOCCO
not listed: [7]
inactive: all other assays above

COC(=O)OC
not listed: [1]
inactive: all other assays above

Nc1ccccc1N
56.2 µM (active) and inactive: [13]
active: [2] 35.5 µM
not listed: [1] | [3] | [6] | [11] | [14] | [16] | [19]
inactive: all other assays above

O=C(O)CCCCCCCCCCC(=O)O
not listed: [5] | [6] | [9] | [12] | [14] | [19]
inactive: all other assays above

O=C1Nc2ccccc2C1=O
not listed: [2] | [7] | [11]
inactive: all other assays above

O=C(c1ccc2c(c1)C(=O)OC2=O)c1ccc2c(c1)C(=O)OC2=O
not listed: [2] | [16] | [18]
inactive: all other assays above

COc1ccc(N)c(OC)c1
inactive and 68.6 µM (active): [1]
not listed: [7] | [15] | [20]
inactive: all other assays above
